Records with an inconclusive call do not appear. Calls of active or inactive are those of the source. Unless noted, the call rests on the fitted dose curve; in most records, active means well fitted curve in the direction sought with a large enough effect; inconclusive means small, poorly fitted or top-dose-only effect, or another doubt; inactive means no such curve, though single readings can be large; an effect the other way counts as inactive or inconclusive.
Legend:
[1] = biological target: Chromobox protein homolog 1 (Homo sapiens) (UniProt P83916); assay: qHTS Validation Assay for Inhibitors of HP1-beta Chromodomain Interactions with Methylated Histone Tails (AID 488953);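 further: loss of AlphaScreen luminescence from HP1-beta binding biotinylated H3K9me3 peptide; series mostly up to about 110 µM; on the % scale 0 is the no-effect control and ±100 the full control effect; nearly all actives have a fitted effect of over 50% in size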
Procedure, shortened: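 AlphaScreen proximity signal from streptavidin donor and nickel chelate acceptor beads (final 10 ug/mL) after 30 min dark incubation. Compounds had 30 min at room temperature with preformed complex of 50 nM HP1-beta and 50 nM b-H3(1-18)K9me3 in PBS pH 7.4 with 0.01% Tween-20.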

[2] = biological target: Methanococcus maripaludis chaperonin (MmCpn) (UniProt Q6LX38); assay: High-Throughput Screening for Modulators of Cytosolic Chaperonin Activity: MmCpn Primary Screen (AID 488978);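 further: 50 nM MmCpn enzyme hydrolysing 30 µM ATP at 37 °C; 0% is about no effect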
Procedure, shortened: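 MmCpn (50 nM final) was preincubated with compound 5 min at RT, then 30 uM ATP (final) was added and the reaction ran 10 min at 37C. ADP produced was detected by Transcreener HTRF (ex 320 nm; em 590/665 nm).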

[3] = biological target: Thyrotropin receptor (Homo sapiens) (UniProt P16473); assay: qHTS Assay for Antagonists of the Thyroid Stimulating Hormone Receptor (AID 488980); further: series mostly up to about 58 µM; 0% is about no effect
Procedure, shortened: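 HEK293 cells transfected with human TSHR, suspended in HEPES-buffered HBSS with 70 uM RO 20-1724, were treated with compounds plus TSH at EC80 (4 nM final). cAMP was measured by competitive HTRF (cryptate anti-cAMP antibody, cAMP-d2 acceptor).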

[4] = biological target: D(1A) dopamine receptor (Homo sapiens) (UniProt P21728); assay: HTS Assay for Allosteric Agonists of the Human D1 Dopamine Receptor: Primary Screen for Agonists (AID 488981); further: 0% is about no effect
Procedure, shortened: (§1)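 Calcium flux in an inducible, force-coupled HEK293 Trex D1 line (overnight at 30 C): agonist mode is the 180 s kinetic read after compound; potentiator mode is the following 180 s read after dopamine at EC20.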

[5] = biological target: D(1A) dopamine receptor (Homo sapiens) (UniProt P21728); assay: HTS Assay for Allosteric Agonists of the Human D1 Dopamine Receptor: Primary Screen for Potentiators (AID 488982); further: 0% is about no effect
Procedure, shortened: as §1

[6] = biological target: D(1A) dopamine receptor (Homo sapiens) (UniProt P21728); assay: HTS Assay for Allosteric Agonists of the Human D1 Dopamine Receptor: Primary Screen for Antagonists (AID 488983);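 further: calcium flux response to an EC80 dopamine challenge measured with no-wash dye; on the % scale 0 is the no-effect control and ±100 the full control effect; nearly all actives have a fitted effect of over 65% in size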
Procedure, shortened: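 Calcium-flux read-out in inducible HEK293 T-REx cells expressing D1, dye-loaded 30–90 min at room temperature. Kinetic reads: 180 s after compound (agonist phase), then 180 s after an EC80 dopamine challenge.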

[7] = Validation screen for small molecules that induce genotoxicity in human embryonic kidney (HEK293T) cells expressing luciferase-tagged ELG1 (AID 493106); conditions: luminescence; further: potency means the concentration at half of the fitted maximal effect
Procedure, shortened: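 ELG1-luciferase reporter readout (ONE-Glo, 30 min, room temperature) after 16 hr compound treatment at 37 °C of HEK293T cells at 2,000 per well. Rising luminescence flags genotoxic stress.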

[8] = biological target: Thyrotropin-releasing hormone receptor (Homo sapiens) (UniProt P34981); assay: qHTS for Small Molecule Agonists and Allosteric Enhancers of Human TRH Receptor: Validation Screen for Agonists (AID 493127;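 active means calcium activation more than 3 SD above the typical response in the agonist read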;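 further: intracellular calcium rise by fluo-8 fluorescence before TRH EC20 addition; 0% is about no effect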); conditions: TRH receptor agonist cell assay; at 2 µM; stronger effect = higher value
Procedure, shortened: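 Compound-evoked intracellular calcium release in fluo-8-loaded TRHR cells, read kinetically on FDSS (Ex 480/Em 530, 1 s/cycle) after 23 nL pintool transfer. Agonist phase preceded 10 nM TRH EC20 addition.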

[9] = Nrf2 qHTS screen for inhibitors: Validation (AID 493153; active means well fitted inhibition curve with a large enough effect in the main read-out, with a control signal flat, not every such curve was filed as active); conditions: viability change: measured here: cytotoxicity max response
Procedure, shortened: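 Concentration-response on A549 ARE_Fluc reporter cells exposed 18-24 h at 37 C, 5% CO2. Cytotoxicity read first by CellTiter-Fluor fluorescence (Ex 405/Em 525), then Nrf2 inhibition by BugLite luminescence after 15 min.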

[10] = qHTS for Inhibitors of Cell Surface uPA Generation: Validation Assay (AID 493164);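 further: RAW 264.7 macrophage cells exposed to compound for 18 h; 0% is about no effect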
Procedure, shortened: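 ATP-Lite luminescence read-out: ATP remains high when uPA activity-dependent LF translocation into the cytoplasm is blocked. RAW 264.7 cells, 18 h compound exposure at 37 C; 7-point titration, 2.45 nM to 38.3 uM final.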

[11] = biological target: Galactokinase (Homo sapiens) (UniProt P51570); assay: qHTS Validation Assay for Inhibitors of Human Galactokinase (GALK) (AID 493189); further: 0% is about no effect
Procedure, shortened: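 GALK (5 nM) with 35 uM ATP and 100 uM galactose in HEPES pH8.0, MgCl2, NaCl, DTT, BSA; 1 h at room temperature. Residual ATP read by Kinase-Glo Plus luminescence after 10 min.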

[12] = Validation screen for small molecules that induce DNA re-replication in SW480 colon adenocarcinoma cells (AID 504364); further: 0% is about no effect
Procedure, shortened: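 Image-based DNA content read-out: Hoechst stain 40 min, total nuclear fluorescence intensity (ex 405 nm, em 500-530 nm) after 48 h compound exposure of 250 SW480 cells/well at 37 C, 5% CO2, versus DMSO vehicle.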

[13] = biological target: Peptidyl-prolyl cis-trans isomerase NIMA-interacting 1 (Homo sapiens) (UniProt Q13526); assay: qHTS Validation Assay to Find Inhibitors of Pin1 (AID 504536; active means well fitted inhibition curve with a large enough effect in the polarisation, with a control signal flat, not every such curve was filed as active; the % refers to the polarisation;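 further: 0% = full Pin1 enzyme wells and -100% = no-enzyme wells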)
Procedure, shortened: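 Fluorescence polarization competition: compounds (titration) displace HiFluor-488-labeled Pin1-1b peptide from Pin1 (0.3 uM final) in pH 7.5 HEPES buffer with DTT, 10 min at room temperature; %Activity normalized to no-enzyme wells, curves fitted.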

[14] = biological target: Phosphoglycerate kinase, glycosomal (Trypanosoma brucei brucei) (UniProt P07378); assay: qHTS Validation Assay to Find Inhibitors of Phosphoglycerate Kinase (AID 504547);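 further: control wells lack PGK and mark full inhibition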
Procedure, shortened: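 Luminescence end-point (Kinase-Glo Plus, 10 min) after a 60 min room-temperature coupled reaction. GAPDH at 100nM final supplies 1,3-BPG to PGK. Buffer: 100mM TEA pH 7.6, 5mM MgCl2, 0.01% Tween-20. Wells lacking PGK served as controls.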

[15] = qHTS for Inhibitors of ATXN expression: Validation of Cytotoxic Assay (AID 588349); further: on the % scale 0 is the no-effect control and ±100 the full control effect
Procedure, shortened: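 Cytotoxicity counter-screen: ATP-based luminescent viability (CellTiter Glo) after 72 hr exposure of HEK293 cells to a compound titration at 37 degrees C.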

[16] = qHTS for Inhibitors of ATXN expression: Validation (AID 588378); further: series mostly up to about 57 µM; on the % scale 0 is the no-effect control and ±100 the full control effect; nearly all actives have a fitted effect of over 75% in size
Procedure, shortened: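 Luminescence from an ATXN2-FFLuc reporter in HEK293 cells served as read-out after 24 h compound treatment at 37 degrees C; CellTiter-Fluor fluorescence was recorded first to assess viability.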

[17] = biological target: Transient receptor potential cation channel subfamily V member 1 (Homo sapiens) (UniProt Q8NER1); assay: HTS Assay for Compounds that Act as Enhancers of the Vanilloid Receptor 1 (AID 488979); further: 0% is about no effect
Procedure, shortened: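 Calcium influx kinetics via Fluo-8 (480/520 nm) in TRPV1-expressing cells, 2000/well cultured overnight at 35.5C. Compound-alone read 3 min (agonist phase), followed by EC20 capsaicin challenge for 2 min (enhancer phase).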

[18] = biological target: DNA dC->dU-editing enzyme APOBEC-3G (Homo sapiens) (UniProt Q9HC16); assay: qHTS for inhibitors of Vif-A3G interactions: Validation (AID 588379); further: 0% is about no effect
Procedure, shortened: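 Yellow fluorescence (Ex 488, Em 500-530) of Vif-coexpressing HeLa A3G-eYFP cells, scanned by Acumen cytometer, reports blocked A3G degradation. Cells plated at 700/well overnight at 37 deg C before compound addition, then a further overnight compound incubation at 37 deg C.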

Sequence of D(1A) dopamine receptor (Homo sapiens) (P21728 whole entry, looked up): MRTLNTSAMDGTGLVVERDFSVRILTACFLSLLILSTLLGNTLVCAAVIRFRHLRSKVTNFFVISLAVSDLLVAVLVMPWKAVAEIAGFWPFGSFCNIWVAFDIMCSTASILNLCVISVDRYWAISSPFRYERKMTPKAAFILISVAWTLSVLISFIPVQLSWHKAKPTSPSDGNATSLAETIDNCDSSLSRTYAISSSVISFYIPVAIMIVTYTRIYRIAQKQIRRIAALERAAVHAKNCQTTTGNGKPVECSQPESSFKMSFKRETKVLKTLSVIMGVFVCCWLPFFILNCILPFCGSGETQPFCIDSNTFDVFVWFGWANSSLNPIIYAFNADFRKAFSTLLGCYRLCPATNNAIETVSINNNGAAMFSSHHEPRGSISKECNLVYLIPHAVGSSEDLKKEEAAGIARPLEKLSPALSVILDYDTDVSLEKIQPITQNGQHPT
Sequence of Thyrotropin receptor (Homo sapiens) (P16473 whole entry, looked up): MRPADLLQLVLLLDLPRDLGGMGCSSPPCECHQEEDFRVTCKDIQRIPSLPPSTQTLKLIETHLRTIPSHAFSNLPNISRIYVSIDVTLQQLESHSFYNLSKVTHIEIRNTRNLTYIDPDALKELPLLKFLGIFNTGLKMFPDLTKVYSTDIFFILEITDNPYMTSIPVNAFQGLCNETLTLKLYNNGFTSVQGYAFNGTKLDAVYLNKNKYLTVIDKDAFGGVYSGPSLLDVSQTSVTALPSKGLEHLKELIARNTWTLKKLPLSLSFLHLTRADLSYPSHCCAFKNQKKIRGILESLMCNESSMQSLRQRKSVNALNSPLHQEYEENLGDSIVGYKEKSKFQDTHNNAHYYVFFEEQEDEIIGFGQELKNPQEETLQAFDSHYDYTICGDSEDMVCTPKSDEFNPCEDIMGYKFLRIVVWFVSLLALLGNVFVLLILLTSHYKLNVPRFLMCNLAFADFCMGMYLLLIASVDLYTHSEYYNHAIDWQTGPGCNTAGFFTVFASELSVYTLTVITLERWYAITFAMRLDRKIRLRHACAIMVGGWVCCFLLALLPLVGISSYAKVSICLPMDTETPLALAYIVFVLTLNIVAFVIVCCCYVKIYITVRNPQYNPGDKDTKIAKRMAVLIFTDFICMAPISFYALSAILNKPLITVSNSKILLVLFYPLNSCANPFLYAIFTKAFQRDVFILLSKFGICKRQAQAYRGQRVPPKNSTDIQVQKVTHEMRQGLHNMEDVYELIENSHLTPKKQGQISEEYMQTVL
Sequence of Thyrotropin-releasing hormone receptor (Homo sapiens) (P34981 whole entry, looked up): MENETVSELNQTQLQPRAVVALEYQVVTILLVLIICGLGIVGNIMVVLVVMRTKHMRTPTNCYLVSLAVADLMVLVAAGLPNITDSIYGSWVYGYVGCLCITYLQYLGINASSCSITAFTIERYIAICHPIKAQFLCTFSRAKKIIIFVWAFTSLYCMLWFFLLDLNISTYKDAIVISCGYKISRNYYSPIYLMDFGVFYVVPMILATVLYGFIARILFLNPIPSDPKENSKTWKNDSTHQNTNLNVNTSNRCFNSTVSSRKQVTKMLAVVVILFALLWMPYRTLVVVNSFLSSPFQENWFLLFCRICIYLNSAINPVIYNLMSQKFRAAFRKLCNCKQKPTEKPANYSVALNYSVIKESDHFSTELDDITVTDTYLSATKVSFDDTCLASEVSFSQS
Sequence of Phosphoglycerate kinase, glycosomal (Trypanosoma brucei brucei) (P07378 whole entry, looked up): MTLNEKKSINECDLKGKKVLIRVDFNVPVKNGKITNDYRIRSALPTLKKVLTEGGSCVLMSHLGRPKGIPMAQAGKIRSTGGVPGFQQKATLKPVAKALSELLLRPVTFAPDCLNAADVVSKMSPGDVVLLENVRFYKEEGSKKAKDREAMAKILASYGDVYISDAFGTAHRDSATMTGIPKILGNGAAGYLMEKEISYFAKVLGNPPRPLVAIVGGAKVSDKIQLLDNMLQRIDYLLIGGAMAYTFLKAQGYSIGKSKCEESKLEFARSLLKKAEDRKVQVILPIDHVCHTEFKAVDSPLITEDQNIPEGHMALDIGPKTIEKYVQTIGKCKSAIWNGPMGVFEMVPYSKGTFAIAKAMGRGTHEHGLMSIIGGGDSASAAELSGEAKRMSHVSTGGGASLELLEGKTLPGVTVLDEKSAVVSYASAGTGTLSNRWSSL
Sequence of Peptidyl-prolyl cis-trans isomerase NIMA-interacting 1 (Homo sapiens) (Q13526 whole entry, looked up): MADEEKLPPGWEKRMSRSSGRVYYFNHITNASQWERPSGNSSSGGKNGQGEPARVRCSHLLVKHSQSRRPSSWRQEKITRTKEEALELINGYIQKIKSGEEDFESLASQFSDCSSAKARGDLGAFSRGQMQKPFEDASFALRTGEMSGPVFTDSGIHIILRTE
Sequence of Galactokinase (Homo sapiens) (P51570 whole entry, looked up): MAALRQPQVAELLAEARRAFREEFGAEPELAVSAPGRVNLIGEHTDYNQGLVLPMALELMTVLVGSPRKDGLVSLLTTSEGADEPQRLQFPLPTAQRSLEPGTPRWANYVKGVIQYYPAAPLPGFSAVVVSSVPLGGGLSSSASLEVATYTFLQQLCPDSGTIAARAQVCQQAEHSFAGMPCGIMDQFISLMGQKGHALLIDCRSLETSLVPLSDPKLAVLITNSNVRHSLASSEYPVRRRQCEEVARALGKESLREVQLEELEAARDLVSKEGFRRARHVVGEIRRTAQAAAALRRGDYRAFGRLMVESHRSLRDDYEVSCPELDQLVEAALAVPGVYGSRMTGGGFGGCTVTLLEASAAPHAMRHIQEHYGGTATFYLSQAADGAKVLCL
Sequence of DNA dC->dU-editing enzyme APOBEC-3G (Homo sapiens) (Q9HC16 whole entry, looked up): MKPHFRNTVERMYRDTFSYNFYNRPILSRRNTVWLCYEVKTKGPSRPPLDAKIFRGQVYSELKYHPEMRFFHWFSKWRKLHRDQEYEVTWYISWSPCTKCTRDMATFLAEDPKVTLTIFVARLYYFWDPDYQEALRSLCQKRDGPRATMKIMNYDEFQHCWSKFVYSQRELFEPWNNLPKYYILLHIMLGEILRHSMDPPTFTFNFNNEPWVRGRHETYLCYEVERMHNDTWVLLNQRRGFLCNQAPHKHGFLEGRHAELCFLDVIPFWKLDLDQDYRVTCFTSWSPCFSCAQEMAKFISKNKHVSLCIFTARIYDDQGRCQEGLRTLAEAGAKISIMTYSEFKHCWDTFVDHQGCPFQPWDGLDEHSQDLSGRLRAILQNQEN
Sequence of Methanococcus maripaludis chaperonin (MmCpn) (Q6LX38 1-543): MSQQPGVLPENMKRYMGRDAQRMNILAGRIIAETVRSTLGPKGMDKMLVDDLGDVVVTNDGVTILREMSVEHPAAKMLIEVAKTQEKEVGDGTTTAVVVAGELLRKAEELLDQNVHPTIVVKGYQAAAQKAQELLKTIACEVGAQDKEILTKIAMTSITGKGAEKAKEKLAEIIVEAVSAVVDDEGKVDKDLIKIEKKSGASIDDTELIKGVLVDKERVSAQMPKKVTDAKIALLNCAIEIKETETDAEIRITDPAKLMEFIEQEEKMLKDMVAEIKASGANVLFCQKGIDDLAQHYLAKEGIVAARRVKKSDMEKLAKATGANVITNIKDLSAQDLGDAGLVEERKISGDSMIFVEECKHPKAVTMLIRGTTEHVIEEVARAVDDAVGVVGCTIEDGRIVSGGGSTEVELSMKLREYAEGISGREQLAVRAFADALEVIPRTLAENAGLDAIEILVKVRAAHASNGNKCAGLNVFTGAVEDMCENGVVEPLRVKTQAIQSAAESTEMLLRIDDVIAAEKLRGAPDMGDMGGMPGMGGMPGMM
Sequence of Chromobox protein homolog 1 (Homo sapiens) (P83916 whole entry, looked up): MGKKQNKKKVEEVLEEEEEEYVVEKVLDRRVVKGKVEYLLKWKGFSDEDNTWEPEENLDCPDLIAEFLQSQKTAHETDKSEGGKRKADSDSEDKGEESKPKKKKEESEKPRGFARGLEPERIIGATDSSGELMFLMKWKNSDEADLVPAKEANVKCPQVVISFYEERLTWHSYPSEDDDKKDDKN
Sequence of Transient receptor potential cation channel subfamily V member 1 (Homo sapiens) (Q8NER1 whole entry, looked up): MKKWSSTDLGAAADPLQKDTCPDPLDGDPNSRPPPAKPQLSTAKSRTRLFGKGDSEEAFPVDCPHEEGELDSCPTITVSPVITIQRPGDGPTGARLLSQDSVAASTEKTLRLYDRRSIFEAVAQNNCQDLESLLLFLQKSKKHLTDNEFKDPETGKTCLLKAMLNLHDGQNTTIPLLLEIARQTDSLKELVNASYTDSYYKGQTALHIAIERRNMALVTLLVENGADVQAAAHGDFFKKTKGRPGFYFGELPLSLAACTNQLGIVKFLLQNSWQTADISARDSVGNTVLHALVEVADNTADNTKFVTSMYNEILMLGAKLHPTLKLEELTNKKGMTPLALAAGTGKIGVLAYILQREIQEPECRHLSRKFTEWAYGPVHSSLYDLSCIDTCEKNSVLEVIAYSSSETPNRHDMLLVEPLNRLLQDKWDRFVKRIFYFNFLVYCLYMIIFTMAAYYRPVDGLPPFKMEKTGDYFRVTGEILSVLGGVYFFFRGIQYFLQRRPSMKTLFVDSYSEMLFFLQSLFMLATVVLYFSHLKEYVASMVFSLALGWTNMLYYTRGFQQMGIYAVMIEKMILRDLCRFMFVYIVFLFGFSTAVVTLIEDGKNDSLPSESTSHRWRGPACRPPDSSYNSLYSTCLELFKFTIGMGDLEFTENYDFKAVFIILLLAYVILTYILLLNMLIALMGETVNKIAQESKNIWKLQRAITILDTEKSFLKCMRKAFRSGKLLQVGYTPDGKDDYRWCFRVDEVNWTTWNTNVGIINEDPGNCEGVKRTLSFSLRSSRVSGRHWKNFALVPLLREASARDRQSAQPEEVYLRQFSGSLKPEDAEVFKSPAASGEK

O=c1c2ccccc2nc2n1CCc1c-2[nH]c2ccccc12
active: Potency [7] 8.2 µM
inactive: outcome [1] | outcome [2] | outcome [3] | outcome [4] | outcome [5] | outcome [6] | activation [8] -4.5% | outcome [9] | outcome [10] | outcome [11] | outcome [12] | outcome [13] | outcome [14] | outcome [15] | outcome [16]
-3.53%: viability change [9]

CC[C@H](CO)Nc1nc(NCc2ccccc2)c2ncn(C(C)C)c2n1
inactive: outcome [17] | outcome [3] | activation [8] 0.312%

COC(=O)C[C@](O)(CCCC(C)(C)O)C(=O)O[C@@H]1C(OC)=C[C@]23CCCN2CCc2cc4c(cc2[C@H]13)OCO4
inactive: outcome [18]

Source: PubChem BioAssay (NCATS)
